Screening results from PubChem BioAssay.
HCMV antiviral: human cytomegalovirus inhibition. HFF cells, HCMV-luciferase reporter, 72 h; stronger effect = lower value. activity change, negative = inhibition, % at 57.5 µM. hit rate 4.5% among 410,000. AID 1259415; in the data active = activity change below about -60%; inconclusive = no clear call, values can overlap the other calls; inactive = above about -39%
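HFF cells seeded 16 h at 37C, treated with compounds, infected with luciferase-reporter HCMV at MOI 1 PFU/cell; luciferase read at 72 h post infection, normalized to buffer-only and Salinomycin controls.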
HCV inhibitor: inhibitors of hepatitis C virus infection; hit rate 3.4% among 340,000; Potency, µM (top dose mostly 41.8 µM), for the others: at the top dose activity change, negative = inhibition, most hits filed as inhibitors; Huh7.5.1 HCVcc-Cre infection, luciferase reporter, 44 h; AID 651820; active = well fitted inhibition curve with a large enough effect; inconclusive = small, poorly fitted or top-dose-only effect, or another doubt; inactive = no such curve, though single readings can be large or run the other way; also: potency is read from the fitted curve at half-maximal effect
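Antiviral activity was scored by luciferase reporter output from cells infected with HCVcc-Cre (~0.5 moi) in presence of compound, 44 h infection period, cells seeded 1,000/well 4 h prior.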
Lassa entry inh: inhibitors of Lassa virus binding or cell entry; Lassa virus pseudotype entry inhibition, cell reporter; Potency, µM (series often up to 37.9 µM), without a hit: at the highest dose activity change, negative = inhibition, usual class: inhibitors; hit rate 1.2% among 300,000; calls by dose curve; tested in HEK293 cells; also: potency is read from the fitted curve at half-maximal effect; nearly all actives have a fitted effect of over 50% in size
VACV mCherry inh: inhibitors of vaccinia virus infection (mCherry reporter signal); Vaccinia virus mCherry reporter infection, fluorescence; Potency, µM (top dose mostly 36.5 µM), for inactives: at the top dose activity change, negative = inhibition, hits mostly inhibitors; hit rate 0.63% among 310,000; AID 720579; calls by dose curve; tested in A549 cells; also: potency is read from the fitted curve at half-maximal effect; nearly all actives have a fitted effect of over 35% in size
Marburg entry inh: Marburg virus entry inhibition; Marburg virus pseudotyped entry inhibition, cell reporter; Potency, µM (doses to about 37.8 µM), inactives show top-dose activity change, negative = inhibition, most hits filed as inhibitors; hit rate 1.8% among 300,000; AID 540276; calls by dose curve; tested in HEK293 cells; also: potency is read from the fitted curve at half-maximal effect
VACV Venus inh: inhibitors of vaccinia virus (Venus reporter). Vaccinia virus Venus reporter expression, fluorescence. Potency, µM (doses to about 36.5 µM), for the others: at the highest dose activity change, negative = inhibition, usual class: inhibitors. hit rate 0.46% among 330,000. AID 720580; calls by dose curve; tested in A549 cells; also: potency is read from the fitted curve at half-maximal effect; nearly all actives have a fitted effect of over 30% in size
Starred values were filed as active, the others as inactive; [ ] = another dose, or the depositor's remark. Compounds with a hit are over-represented: about 7.8% of the library has one in this group of screens. % is scaled to controls: 0 for no effect and ±100 for the full control effect.

What do the screens show for `Cc1cccc(-n2cnc3cc(C(=O)NC4CCCCCC4)ccc32)c1`?
HCMV antiviral: -29.7; Lassa entry inh: inconclusive; VACV mCherry inh: -20.1%; VACV Venus inh: -28.0%

What do the screens show for `O=C(CSc1nc2c([nH]c3ccccc32)c(=O)n1-c1ccccc1)Nc1ccccc1F`?
HCMV antiviral: 31.4; Lassa entry inh: 3.8%[46.1 µM]; VACV mCherry inh: -2.8%; VACV Venus inh: -6.8%

What do the screens show for `CCN(CC(=O)Nc1ccccc1C(F)(F)F)C(=O)CCS(=O)(=O)c1ccc(Cl)cc1`?
HCMV antiviral: -20.2; HCV inhibitor: 17.2%; Lassa entry inh: inconclusive; VACV mCherry inh: inconclusive; Marburg entry inh: -15.7%; VACV Venus inh: -28.3%

How did Clc1ccc(CN2CCC(Cc3ccccc3)CC2)cc1 do in these assays?
HCMV antiviral: 42.3; HCV inhibitor: -3.9%; Lassa entry inh: -3.9%; VACV mCherry inh: -9.1%; Marburg entry inh: inconclusive; VACV Venus inh: inconclusive

How did O=C(O)c1ccc(/C=C(\c2nc3ccccc3[nH]2)c2nc3ccccc3s2)cc1 do in these assays?
HCMV antiviral: -30.6; HCV inhibitor: 27.1%; Lassa entry inh: 18.7%; VACV mCherry inh: inconclusive; Marburg entry inh: inconclusive; VACV Venus inh: -16.8%

How did Cc1cccnc1NC(=O)c1ccccc1-c1ccccc1C(=O)Nc1ncccc1C do in these assays?
HCMV antiviral: -7.4; HCV inhibitor: 10.7%; Lassa entry inh: 7.31µM*; VACV mCherry inh: inactive; Marburg entry inh: 3.7%; VACV Venus inh: 1.9%

What do the screens show for `COc1ccc2c(c1)c(C(C)=O)c(C)n2CCc1ccccc1`?
HCMV antiviral: -91.5*; HCV inhibitor: inconclusive

Results for CCOc1ccccc1NC(=O)COc1coc(CN2CCc3ccccc3C2)cc1=O ?
HCMV antiviral: -10.2; HCV inhibitor: inconclusive; Lassa entry inh: -20.7%; VACV mCherry inh: inactive; Marburg entry inh: -9.2%; VACV Venus inh: -8.0%

What do the screens show for `COc1ccc(/C=C2\SC(=O)N(CCNC(=O)Cc3coc4cc(C)ccc34)C2=O)cc1OC`?
HCMV antiviral: -99.3*; HCV inhibitor: 12.6µM*; Lassa entry inh: -1.8%; Marburg entry inh: inconclusive

Results for COc1cc2c(cc1OC)C(=O)C(CC1CCN(Cc3ccccc3)CC1)C2 (stereo not given) ?
HCMV antiviral: -15.7; HCV inhibitor: 1.41µM*; VACV mCherry inh: inactive; VACV Venus inh: -9.2%

What do the screens show for `O=C(NNc1nc(=O)c2cccnc2s1)c1ccccc1O`?
HCMV antiviral: 14.5; HCV inhibitor: 3.16µM*; Lassa entry inh: inconclusive; VACV mCherry inh: -7.2%; Marburg entry inh: 11.1%[46.1 µM]; VACV Venus inh: -2.3%

What do the screens show for `COCCNc1nc(-c2ccccc2)nc2ccccc12`?
HCMV antiviral: -29.8; HCV inhibitor: inconclusive; Lassa entry inh: inconclusive; VACV mCherry inh: inactive; Marburg entry inh: inconclusive; VACV Venus inh: -13.6%

Results for C1=Cc2ccccc2/C1=C\c1cc[cH-]c1.[Fe+2].c1cc[cH-]c1 ?
VACV mCherry inh: -12.1%; VACV Venus inh: 5.6%

What do the screens show for `CC(C)(C)c1ccc(/C=C(\c2nc3ccccc3[nH]2)S(=O)(=O)c2ccccc2)cc1`?
HCV inhibitor: 11.2µM*; VACV mCherry inh: 14.1µM*; VACV Venus inh: inconclusive

Results for Cc1ccc2[nH]c(C)c([N+](=O)[O-])c2c1 ?
HCMV antiviral: -29.9

What do the screens show for `CN(Cc1cccs1)C(=O)COc1ccc(-c2nnco2)cc1`?
HCMV antiviral: -100.1*; HCV inhibitor: 6.0%; Lassa entry inh: 12.5%; Marburg entry inh: 2.1%

How did O=C1OCc2ccc(NC(=O)c3c(F)cccc3Cl)cc21 do in these assays?
HCMV antiviral: -85.2*; HCV inhibitor: -7.6%; Lassa entry inh: 0.8%[46.1 µM]; VACV mCherry inh: -17.3%; Marburg entry inh: inconclusive; VACV Venus inh: -4.5%

What do the screens show for `O=C(NN=Cc1c(O)ccc2ccccc12)C1CC1`?
HCMV antiviral: -26.3; HCV inhibitor: inconclusive; Lassa entry inh: inconclusive; VACV mCherry inh: inconclusive; Marburg entry inh: inconclusive; VACV Venus inh: inconclusive

Results for O=C1CC(c2ccccc2F)c2cc3c(cc2N1)CCC3 (stereo not given) ?
HCMV antiviral: -33.7; HCV inhibitor: -4.5%; Lassa entry inh: -11.5%; VACV mCherry inh: inconclusive; Marburg entry inh: inconclusive; VACV Venus inh: inconclusive

What do the screens show for `NC(=S)NN=C1c2ccccc2-c2c(F)c(F)c(F)c(F)c21`?
HCMV antiviral: -27.2; HCV inhibitor: inconclusive; Lassa entry inh: inconclusive; VACV mCherry inh: -8.9%; Marburg entry inh: inconclusive; VACV Venus inh: -24.2%

How did C=CCn1c(SCC(=O)c2[nH]c(C)c(C(=O)OCC)c2C)nc2scc(-c3ccc(OC)c(OC)c3)c2c1=O do in these assays?
HCMV antiviral: -100.0*; HCV inhibitor: inconclusive; Lassa entry inh: -24.7%; VACV mCherry inh: -3.4%; Marburg entry inh: inconclusive; VACV Venus inh: -5.4%

How did Cc1ccc(CCNC(=O)C2CCN(S(=O)(=O)c3ccc4c(ccn4C)c3)CC2)cc1 do in these assays?
HCMV antiviral: 9.5; Lassa entry inh: -19.2%[46.1 µM]; VACV mCherry inh: -11.9%; VACV Venus inh: -5.8%

What do the screens show for `COc1ccc(CNc2ccccc2C(=O)NCc2ccccc2)cc1COc1ccc(NC(C)=O)cc1`?
VACV mCherry inh: -18.1%; VACV Venus inh: -18.2%

Results for O=C(Nc1ccc2c(c1)C(=O)OC2)c1ccccc1Cl ?
HCMV antiviral: -91.4*; HCV inhibitor: 3.6%; Lassa entry inh: 0.2%[46.1 µM]; VACV mCherry inh: -5.5%; Marburg entry inh: inconclusive; VACV Venus inh: -8.2%

How did O=C(COC(=O)CCc1c[nH]c2ccccc12)Nc1ccccc1C(F)(F)F do in these assays?
HCMV antiviral: -94.4*; HCV inhibitor: -18.3%

Results for O=C(OCC1OC(n2ncc(=O)[nH]c2=O)C(OC(=O)c2ccccc2)C1OC(=O)c1ccccc1)c1ccccc1 (stereo not given) ?
HCMV antiviral: 3.4; HCV inhibitor: -3.0%; VACV mCherry inh: -4.9%; VACV Venus inh: 3.9%

How did COc1ccc(-c2cc(=O)oc3cc(O)ccc23)cc1 do in these assays?
HCMV antiviral: -96.0*; HCV inhibitor: -2.4%; Lassa entry inh: inconclusive; VACV mCherry inh: -8.0%; Marburg entry inh: -29.8%[46.1 µM]; VACV Venus inh: -19.3%

Results for CC(C)CC(C(=O)NC1CCCCC1)N(Cc1cccs1)C(=O)c1snc(C(N)=O)c1N (stereo not given) ?
HCMV antiviral: inconclusive; HCV inhibitor: 12.6µM*

What do the screens show for `COC(=O)[C@@H]1CCCN1C(=O)c1cnn(-c2nccc(-c3cc(C)sc3C)n2)c1C1CC1`?
VACV mCherry inh: inactive; VACV Venus inh: -10.9%

What do the screens show for `CCC1=C(OC(=O)N(CC)CC)N2C(=O)OC(=NCc3ccccc3)[C@]2(C)[C@H]2C1=CC[C@H]1C(=O)N(c3ccccc3)C(=O)[C@H]12`?
HCMV antiviral: -26.8; HCV inhibitor: -24.9%; VACV mCherry inh: inactive; VACV Venus inh: -3.0%

How did CCN1C(=O)NC(c2ccco2)C(C(C)=O)=C1C (stereo not given) do in these assays?
Marburg entry inh: 25.6%[14.2 µM]

What do the screens show for `CCN(C(=O)CSc1nc2ccccc2n1CC(=O)Nc1cccc(C#N)c1)c1ccccc1`?
HCMV antiviral: -3.2; Lassa entry inh: inconclusive; VACV mCherry inh: -14.9%; VACV Venus inh: 1.7%

Results for COc1c(C)cc(C(=O)C2CCCN(Cc3c(C)n(C)n(-c4ccccc4)c3=O)C2)cc1C (stereo not given) ?
HCMV antiviral: -71.4*; HCV inhibitor: 0.8%; Lassa entry inh: -5.8%; VACV mCherry inh: -10.4%; Marburg entry inh: inconclusive; VACV Venus inh: -2.6%

Results for CCCCCCn1c(SCC(=O)Nc2cc(C)on2)nc2ccccc2c1=O ?
HCMV antiviral: -62.9*; HCV inhibitor: inconclusive; Lassa entry inh: inconclusive; Marburg entry inh: inconclusive
